From PubChem BioAssay (NCATS)
Records with an inconclusive call do not appear. A call without a number means that no potency is given here. Activity calls are given as the source filed them. Calls come from the whole dose curve; as a rule, active = well fitted inhibition curve with a large enough effect; inconclusive = small, poorly fitted or top-dose-only effect; inactive = flat fitted curve, though single readings scatter.

The compounds below were run against Calcium and integrin-binding protein 1 (Homo sapiens) (UniProt Q99828) (assay: Primary qHTS for Identification of Calcium Integrin Binding Protein 1 (CIB1) Competitor (AID 1508620;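 note: GST tagged CIB1 binding a fluorescein labelled alphaIIb integrin peptide tracer; top concentration of the series differs between compounds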)). Conditions: CIB1-GST / FITC-alphaIIb peptide fluorescence polarization; series mostly up to 114 µM.
Sequence of Calcium and integrin-binding protein 1 (Homo sapiens) (Q99828 whole entry, looked up): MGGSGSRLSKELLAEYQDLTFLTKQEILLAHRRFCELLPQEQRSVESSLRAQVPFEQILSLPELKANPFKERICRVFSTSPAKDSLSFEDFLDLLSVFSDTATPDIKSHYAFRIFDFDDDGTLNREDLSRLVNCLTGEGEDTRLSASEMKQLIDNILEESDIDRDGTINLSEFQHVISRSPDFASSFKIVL
Excerpt: Assay Provider: Ulhas P. Naik, PhD Sidney Kimmel Medical College Thomas Jefferson University, Philadelphia, PA Primary function of platelets is to maintain hemostasis. At the site of vascular injury, platelets adhere to adhesive proteins such as collagen and von Willebrand factor. Adherent platelets are activated and generate soluble platelet agonists such as thrombin, ADP and thromboxane A2. Following exposure of circulating platelets to these agonists, results in platelet shape change, granule secretion and activation of platelet integrin alphaIIb-beta3. Ligand binding to activated integrin alphaIIb-beta3 triggers outside-in signaling, leading to platelet aggregation, stabilization of platelet plug, and clot retraction. Upon atherosclerotic plaque rupture also causes platelet plug formation, which underlies a number of cardiovascular diseases such as myocardial infraction and stroke. A number of anti-platelet drugs such as aspirin, clopidogrel, prasugrel, vorapaxar, and eptifibatide are currently available to prevent the thrombotic complications. However, these anti-platelet agents have several limitations including inherent variability in individual responses, developing resistance, and serious bleeding side effects. For these reasons they are not suitable for long-term protection. Based on the experiences with current anti-platelet drugs, it appears that the most useful therapeutic approach is to intersect the secondary responses such as integrin outside-in signaling or recruitment of platelets by TxA2 and secreted ADP. Compounds, which can largely preserve the primary hemostatic function of platelets but inhibit secondary response will be most desired therapeutic agents for treatment of cardiovascular disease. CIB1 is a calcium integrin binding protein, which specifically interact with the alphaIIb subunit of integrin alphaIIb-beta3. Binding of CIB1 to alphaIIb regulates the outside-in signaling in platelets, which is needed for thrombus stabilization and thrombus growth. […] Therefore, we propose that discovery of a small molecule that can prevent the association of CIB1 and alphaIIb-beta3 will be a potential anti-platelet agent that can block the thrombus formation without undue effect on hemostasis. Reference: [1] Naik MU, Nigam A, Manrai P, et al. CIB1 deficiency results in impaired thrombosis: the potential role of CIB1 in outside-in signaling through integrin alpha IIb beta 3. J Thromb Haemost.
PROTOCOL TABLES SEQUENCE No. (1, 2, 3, etc.); […] (e.g., Cells, Incubation, Reagent, etc.); VALUE and DESCRIPTION. 1; Reagent; 3 uL; Protein or buffer (4/3x) 2; Compound; 46 nL; Control inhibitor / compound library 3; Time; 15 min; Room temperature incubation 4; Reagent; 1 uL; Fluorescent labeled peptide (4x) 5; Time; 1000 rpm; Centrifuge 6; Time; 15 min; Room temperature incubation 7; Detection; Ex 480/ Em 540; ViewLux Fluorescence Read NOTES (numbers refer to sequence above) 1; Protein Mixture: C1B1-GST (final concentrations of 1 uM). […] 3; Room temperature incubation. 4; Fluorescent Labeled Peptide: FITC-aIIb (final concentration of 100 nM). Sequence of alphaIIb peptide: Acetyl-[…]-FITC (purity is 95.83%). 5; Centrifuge 1000 rpm (164 g) for 15 seconds. 6; Room temperature incubation. 7; ViewLux Fluorescent Polization Read: excitation = 480(20) / emission = 540(25) S and P; FITC Dichroic mirror.
With `CCn1c(-c2nonc2N)nc2c(C#CC(C)(C)O)ncc(OCC3CCCNC3)c21` (stereo not given) the Potency was “inactive”. In the case of `C=C1CC[C@@H]2[C@](C)(CO)[C@H](O)CC[C@@]2(C)[C@@H]1CC(O)C1=CCOC1=O` (stereo not given in full), the Potency is reported as “inactive”. `CN1CCN(C2CCN(C(=O)Nc3cc(Oc4ccc(NC(=O)C5(C(=O)Nc6ccc(F)cc6)CC5)c(F)c4)ccn3)CC2)CC1` was tested, and the Potency was “inactive”. With `C=C1/C(=C/C=C2\CCC[C@]3(C)[C@@H]([C@@H](C)OCCC(O)(CC)CC)CC[C@@H]23)C[C@@H](O)C[C@@H]1O` the Potency was “inactive”. `S=C(c1ccc(-c2ccc(Cl)c(Cl)c2)o1)N1CCCCC1` was tested, and the Potency was “inactive”. With `O=C(NCC(=O)N1CCCC1)Nc1ccc2cnccc2c1` the Potency was “inactive”. With `Cc1cc(CS(=O)(=O)c2ccccc2)cc(OCc2ccc(CN3CCCC3CO)cc2)c1` (stereo not given) the Potency was “inactive”. With `CC(OC1OCCN(Cc2n[nH]c(=O)[nH]2)C1c1ccc(F)cc1)c1cc(C(F)(F)F)cc(C(F)(F)F)c1` (stereo not given) the Potency was “inactive”. In the case of `CC1(C)CC[C@]2(C(=O)O)CC[C@]3(C)C(=CCC4[C@@]5(C)C[C@@H](O)[C@H](O)C(CO)(CO)C5CC[C@]43C)C2[C@@H]1O` (stereo not given in full), the Potency is reported as “inactive”. `C=C1C(=O)O[C@H]2C1CCC(C)=C1C(=O)C=C(C)[C@@]12O` (stereo not given in full) was tested, and the Potency was “inactive”. In the case of `OC(c1ccc(-c2ccc(CN3CCN(Cc4ccncc4)CC3)cc2)c(F)c1)(C(F)(F)F)C(F)(F)F`, the Potency is reported as “inactive”. In the case of `COc1cc(-c2nc(N[C@H](CO)Cc3ccccc3)ccc2C(=O)NCCOc2ccccc2)cc(OC)c1OC`, the Potency is reported as “inactive”. In the case of `CC1CCCC(O)CCC/C=C/c2cc(OS(=O)(=O)O)cc(O)c2C(=O)O1` (stereo not given), the Potency is reported as “inactive”. In the case of `CCOC(=O)C1(CCOc2ccccc2)CCN(Cc2ccc(O)c(Cl)c2)CC1`, the Potency is reported as “inactive”. With `CCOc1cccc(NC(=O)c2ccc(N3CCCC3)c(C(F)(F)F)c2)c1` the Potency was “inactive”. In the case of `Cn1nc(-c2ccc(C(F)(F)F)cc2)nc2c(=O)n(C)c(=O)nc1-2`, the Potency is reported as “inactive”. `O=C(N[C@H](Cc1cscn1)C(=O)N[C@@H](CC1CCCCC1)[C@@H](O)[C@@H](O)C1CC1)c1nc2ccccc2[nH]1` was tested, and the Potency was “inactive”. In the case of `CC(C)C[C@H](CO)Nc1nc(S[C@@H](C)c2ccccc2)nc2nc(N)sc12`, the Potency is reported as “inactive”. With `O=C(c1cc(Cc2n[nH]c(=O)c3ccccc23)ccc1F)N1CCCNCC1` the Potency was “inactive”. With `C#CC(=O)N(c1ccc(OC)cc1OC)C(C(=O)NCC(=O)OCC)c1cccs1` (stereo not given) the Potency was “inactive”. `C=C1C(=O)O[C@@H]2[C@H]1CC[C@H](C)C(CCC(=O)O)C2(C)O` (stereo not given in full) was tested, and the Potency was “inactive”. For `O=C(NCCO)c1cccc(-c2cc(Nc3ccc(OC(F)(F)F)cc3)ncn2)c1`, the Potency was “inactive”. For `O=C(NCCCn1ccnc1)c1cc(-c2ccco2)on1`, the Potency was “inactive”. For `O=C(NCCCN1CCOCC1)c1cnn2c(-c3ccccc3)cc(-c3ccccc3)nc12`, the Potency was “inactive”. `Cc1ccc(O)cc1Nc1ccnc(Nc2cccc(C(N)=O)c2)n1` was tested, and the Potency was “inactive”. For `C/C=C(/C)C(=O)O[C@H]1[C@H](OC(=O)/C(C)=C\C)[C@@]23C(CC1(C)C)[C@]1(CCC4[C@@]5(C)CC[C@H](O[C@@H]6O[C@H](C(=O)O)[C@@H](O)[C@H](O[C@@H]7O[C@H](CO)[C@H](O)[C@H](O)[C@H]7O[C@@H]7O[C@@H](C)[C@H](O)[C@@H](O)[C@H]7O[C@@H]7OC[C@@H](O)[C@H](O)[C@H]7O)[C@H]6O[C@@H]6O[C@H](CO)[C@H](O)[C@H](O)[C@H]6O)C(C)(C)C5CC[C@@]4(C)[C@]1(C)C[C@H]2O)O[C@H]3O` (stereo not given in full), the activity change, negative = inhibition was -2.7% [at 12.4 µM] (inactive). For `Cc1cccc(CC(=O)N2CCc3c2ccc(-c2cn(C)c4ncnc(N)c24)c3F)n1`, the Potency was “inactive”. With `Cc1ccc(NC(=O)N2CCN(c3nc(N)nc4sc(-c5cccnc5)nc34)CC2)cc1` the Potency was “inactive”. For `Cc1ccc(N2CCN(CCC3NC(=O)c4ccccc43)CC2)cc1C` (stereo not given), the Potency was “inactive”. In the case of `CN(C)CCN(Cc1ccc(-c2ccc(CNCCc3ccccc3)cc2)cc1)C(=O)CCC1CCCC1`, the Potency is reported as “inactive”. `Cn1ncnc1[C@@H]1c2n[nH]c(=O)c3cc(F)cc(c23)N[C@H]1c1ccc(F)cc1` was tested, and the Potency was “inactive”. In the case of `COc1cc(CN(CCN)C(=O)c2cccs2)ccc1OCc1ccccc1`, the Potency is reported as “inactive”. With `COc1cc(N2CCC(N)CC2)ccc1Nc1ncc(Cl)c(-c2c[nH]c3ccccc23)n1` the Potency was “inactive”. For `COc1ccc(C2(CNC(=O)c3ccc(NC(=O)c4ccco4)cc3)CCOCC2)cc1`, the Potency was “inactive”. `Cc1cc(C(=O)Cn2cc(C#N)ccc2=O)c(C)n1Cc1ccccc1` was tested, and the Potency was “inactive”. With `CC(C)C[C@@H]1NC(=O)[C@@H](Cc2ccccc2)NC(=O)C(CCCCCC(=O)C2CO2)NC(=O)[C@@H]2CCCCN2C1=O` (stereo not given in full) the Potency was “inactive”. For `C[C@@H]1O[C@@H](O[C@H]2CC[C@@]3(C)C(CC[C@]4(C)C3CC=C3[C@@H]5CC(C)(C)CC[C@]5(C(=O)O[C@@H]5O[C@H](CO)[C@@H](O)[C@H](O)[C@H]5O)CC[C@]34C)[C@]2(C)CO)[C@H](O)[C@H](O[C@@H]2O[C@H](CO)[C@@H](O)[C@H](O)[C@H]2O)[C@H]1O` (stereo not given in full), the Potency was “inactive”. For `C=CC(=O)N1CCC[C@@H](n2nc(-c3cccc(C(=O)Nc4ccc(C(C)C)c(C)c4)c3)c3c(N)ncnc32)C1`, the Potency was “inactive”. In the case of `CCN(CC)C(=O)C(c1ccccc1)N1CCN(c2ccc(NC(=O)c3ccccc3-c3cccnc3)cc2F)CC1` (stereo not given), the Potency is reported as “inactive”. In the case of `COC(=O)c1sccc1S(=O)(=O)Nc1ccc(Nc2ccccc2)cc1OC`, the Potency is reported as “inactive”.
